From PubChem BioAssay (Tox21) come the findings set out here.

Values without a mark were called inactive. Records with an inconclusive call do not appear. Activity calls are given as the source filed them. Unless noted, calls come from the whole dose curve; as a rule, active = well fitted curve in the direction sought with a large enough effect in the repeat runs; inconclusive = weak or mixed curves; inactive = no such curve, though single readings can be large; an effect the other way counts as inactive or inconclusive.

The target in assay [1] is Androgen receptor (Homo sapiens) (UniProt P10275). Put plainly: qHTS assay to identify small molecule antagonists of the androgen receptor (AR) signaling pathway using the MDA cell line in the presence of 0.5 nM R1881 (AID 1259243). Note: nearly all actives have a fitted effect of over 50% in size. Note: potency is the fitted concentration of half-maximal effect. The gist of the method: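 MDA-kb2, MMTV-luc (AR/GR elements); 3,000 cells/well; cpd + 0.5 nM R1881 final; 16 hr 37C, 0% CO2; ONE-Glo 30 min RT; luminescence.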
Background: In qHTS, concentration-response curves come from the screen itself.

Assay [2] has as its target Estrogen receptor (Homo sapiens) (UniProt P03372). Nature of the assay: qHTS assay to identify small molecule antagonists of the estrogen receptor alpha (ER-alpha) signaling pathway using the BG1 cell line in the presence of 0.1 nM 17-beta-estradiol (AID 1259244). Note: nearly all actives have a fitted effect of over 50% in size. Note: potency is the fitted concentration of half-maximal effect. A digest of the protocol: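 Luminescence after ONE-Glo (30 min, room temperature) measured ERE-luciferase activity in VM7Luc4E2 cells treated 22 h with compound and 0.1 nM final 17beta-estradiol as stimulator.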

A short description of assay [3]: qHTS assay to identify small molecule HDAC inhibitors (AID 1259364).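 Note: wild-type HCT-116 cells with endogenous class I/II HDAC activity; top concentration of the series differs between compounds; nearly all actives have a fitted effect of over 45% in size.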 A digest of the protocol: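 HCT-116 (wild type), 1,500 cells/well, overnight; compound 2 hr 37C 5% CO2; HDAC-Glo I/II reagent 30 min RT; luminescence readout.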
Assay [4] in a line: qHTS assay to identify small molecule HDAC inhibitors - cell viability counter screen (AID 1259365). Note: series mostly up to about 92 µM; nearly all actives have a fitted effect of over 50% in size. A digest of the protocol:
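After overnight seeding at 1,500 cells per well, wild-type HCT-116 cultures took up compounds in DMSO for 2hr at 37 C. Viable cell content came from luminescence with CellTiter-Glo.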

The nature of assay [5]: qHTS assay to identify small molecule agonists of the sonic hedgehog signaling (Shh) pathway - cell viability counter screen (AID 1259366). Note: nearly all actives have a fitted effect of over 50% in size. Note: potency is the fitted concentration of half-maximal effect. The gist of the method:
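Same-well cytotoxicity read. Gli1-Luc reporter 3T3 cells; compounds 24hr, 37C/5% CO2; CellTiter-Fluor fluorescence.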

Assay [6] is described as follows: qHTS assay to identify small molecule antagonists of the sonic hedgehog signaling (Shh) pathway - cell viability counter screen (AID 1259367). Note: nearly all actives have a fitted effect of over 55% in size. A digest of the protocol: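 Conditioned medium drove Shh signaling in 3T3 Gli1-Luc cells exposed to compounds at 37C and 5% CO2. Viability was determined from CellTiter-Fluor fluorescence, with reagent incubated 1 hr after 23 hr of treatment.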

Assay [7] can be described thus: qHTS assay to identify small molecule agonists of the sonic hedgehog signaling (Shh) pathway (AID 1259368; calls by dose curve;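 note: NIH/3T3-derived 3T3Gli1-Luc cells carrying a stable Gli1-driven firefly luciferase reporter; series mostly up to about 92 µM; nearly all actives have a fitted effect of over 15% in size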). The gist of the method:
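Read-out: firefly luciferase luminescence from a Gli1 response element reporter stably integrated in NIH/3T3-derived 3T3Gli1-Luc cells, measured 30 min at room temperature after reagent addition. Compound exposure lasted 24 hr at 37 C, 5% CO2.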

A short description of assay [8]: qHTS assay to identify small molecule antagonists of the sonic hedgehog signaling (Shh) pathway (AID 1259369; calls by dose curve; note: nearly all actives have a fitted effect of over 45% in size; note: potency is the fitted concentration of half-maximal effect). A digest of the protocol:
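Luminescence readout: firefly Luc under Gli1 response element in 3T3Gli1-Luc cells (NIH/3T3 clone). Antagonist mode, stimulation by conditioned medium; compound exposure 24hr at 37 C, 5% CO2.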

Assay [9] has as its target Estrogen receptor beta (Homo sapiens) (UniProt Q92731). Put plainly: qHTS assay to identify small molecule agonists of the estrogen receptor beta (ER-beta) signaling pathway (AID 1259377; active = well fitted activation curve with a large enough effect in the signal ratio in the repeat runs, not every such curve was filed as active; the % refers to the signal ratio). The gist of the method: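 Read-out: beta-lactamase FRET fluorescence. Cell line: ER-beta-UAS-bla HEK293T in 2% charcoal-stripped FBS. Exposure: 16 hr at 37C. Substrate step: 2 h at room temperature.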

Assay [10] is described as follows: qHTS assay to identify small molecule phospholipidosis (PLD) inducers (AID 1259344; active = well fitted curve in the direction sought with a large enough effect; an effect the other way counts as inactive or inconclusive). A digest of the protocol: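 After 4 h attachment on collagen I, HepG2 cells were dosed with compound alongside LipidTOX Red, kept 24 h at 37 C, fixed, and imaged for lamellar phospholipid pits.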
% is set by controls: 0 for no effect and ±100 for the full control effect.

Estrogen receptor beta (Homo sapiens), sequence (Q92731 whole entry, looked up): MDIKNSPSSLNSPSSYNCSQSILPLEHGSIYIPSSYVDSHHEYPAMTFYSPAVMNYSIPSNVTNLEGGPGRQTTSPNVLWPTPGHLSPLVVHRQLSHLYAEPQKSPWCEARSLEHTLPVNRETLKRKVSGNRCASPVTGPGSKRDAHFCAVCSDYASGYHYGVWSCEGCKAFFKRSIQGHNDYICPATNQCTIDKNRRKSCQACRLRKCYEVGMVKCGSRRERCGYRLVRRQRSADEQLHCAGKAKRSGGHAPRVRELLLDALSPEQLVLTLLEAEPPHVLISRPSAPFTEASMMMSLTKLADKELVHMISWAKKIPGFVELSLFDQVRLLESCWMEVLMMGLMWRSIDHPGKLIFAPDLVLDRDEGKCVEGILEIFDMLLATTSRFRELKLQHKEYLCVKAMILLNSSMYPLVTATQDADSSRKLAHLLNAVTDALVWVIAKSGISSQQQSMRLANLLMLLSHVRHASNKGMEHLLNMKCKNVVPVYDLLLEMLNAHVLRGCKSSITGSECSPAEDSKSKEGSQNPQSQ
Androgen receptor (Homo sapiens), sequence (P10275 whole entry, looked up): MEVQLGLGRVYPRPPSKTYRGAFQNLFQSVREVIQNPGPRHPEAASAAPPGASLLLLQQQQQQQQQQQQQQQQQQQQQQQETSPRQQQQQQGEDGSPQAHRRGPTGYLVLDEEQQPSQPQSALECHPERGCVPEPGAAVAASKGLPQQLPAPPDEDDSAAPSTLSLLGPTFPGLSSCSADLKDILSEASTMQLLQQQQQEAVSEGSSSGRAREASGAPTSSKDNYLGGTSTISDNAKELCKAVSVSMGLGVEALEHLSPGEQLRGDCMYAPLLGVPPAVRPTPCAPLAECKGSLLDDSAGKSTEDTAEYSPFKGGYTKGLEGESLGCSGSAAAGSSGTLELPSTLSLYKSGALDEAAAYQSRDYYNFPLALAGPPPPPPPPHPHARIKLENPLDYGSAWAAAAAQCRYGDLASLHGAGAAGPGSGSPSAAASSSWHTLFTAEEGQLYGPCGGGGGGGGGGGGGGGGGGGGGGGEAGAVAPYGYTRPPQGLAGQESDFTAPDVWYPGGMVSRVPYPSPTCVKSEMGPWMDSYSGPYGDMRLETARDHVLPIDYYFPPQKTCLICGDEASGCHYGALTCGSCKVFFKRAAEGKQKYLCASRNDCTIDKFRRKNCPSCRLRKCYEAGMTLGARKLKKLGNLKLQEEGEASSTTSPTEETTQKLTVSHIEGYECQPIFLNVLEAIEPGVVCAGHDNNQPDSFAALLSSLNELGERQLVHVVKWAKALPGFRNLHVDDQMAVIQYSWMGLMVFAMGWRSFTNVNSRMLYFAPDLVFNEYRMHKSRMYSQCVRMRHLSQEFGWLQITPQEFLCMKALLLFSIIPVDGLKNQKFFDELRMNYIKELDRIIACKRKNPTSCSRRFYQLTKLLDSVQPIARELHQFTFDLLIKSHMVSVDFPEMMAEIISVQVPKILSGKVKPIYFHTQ
Estrogen receptor (Homo sapiens), sequence (P03372 whole entry, looked up): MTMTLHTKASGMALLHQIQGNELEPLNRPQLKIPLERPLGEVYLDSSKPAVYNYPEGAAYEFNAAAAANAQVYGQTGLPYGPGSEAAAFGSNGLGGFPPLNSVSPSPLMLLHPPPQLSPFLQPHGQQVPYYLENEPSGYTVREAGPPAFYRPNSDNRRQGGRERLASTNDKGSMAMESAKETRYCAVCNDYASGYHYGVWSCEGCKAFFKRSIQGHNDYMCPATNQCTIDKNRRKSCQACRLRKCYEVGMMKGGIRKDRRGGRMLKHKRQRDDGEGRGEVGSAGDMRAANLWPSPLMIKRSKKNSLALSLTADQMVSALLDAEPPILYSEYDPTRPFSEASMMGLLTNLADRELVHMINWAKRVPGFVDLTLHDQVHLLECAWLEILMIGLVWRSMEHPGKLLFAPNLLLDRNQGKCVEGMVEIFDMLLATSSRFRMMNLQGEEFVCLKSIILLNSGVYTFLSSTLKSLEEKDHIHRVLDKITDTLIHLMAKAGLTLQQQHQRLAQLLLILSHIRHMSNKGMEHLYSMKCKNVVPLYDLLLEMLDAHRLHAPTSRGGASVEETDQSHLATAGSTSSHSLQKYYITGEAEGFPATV

Turning to `CCOB(OCC)OCC`, the Potency entry in assay [1], in assay [2], in assay [3], in [4], in assay [5] and in assay [6] was “inactive” in each case. Besides, the Potency result in assay [7], in assay [8] and in [9] was “inactive” throughout.
Regarding `COc1ccccc1C=O`, the Potency entry in assay [1], in [2], in assay [3], in [4], in assay [5] and in assay [6] was “inactive” throughout. The Potency result in assay [7], in assay [8] and in assay [9] was “inactive” throughout.
On to `NC(=O)c1ccccc1N`, for which the Potency entry in assay [1], in assay [2], in assay [3], in [4], in [5] and in assay [6] was “inactive” in each case. Further, the Potency result in assay [7] and in assay [8] was “inactive” throughout.
For `C=CC/C=C/C/C=C/C/C=C/C`, the Potency entry in assay [1], in [2], in assay [3], in [4], in assay [5] and in assay [6] was “inactive” throughout. For the same compound, the Potency entry in [7], in [8] and in assay [9] was “inactive” each time.
With `CC(=O)OC1CCCCC1`, the Potency entry in [1], in assay [2], in assay [3], in assay [4], in assay [5] and in assay [6] was “inactive” throughout. Also, the Potency entry in assay [7] and in assay [8] was “inactive” each time.
As to `OCCCS`, the Potency entry in assay [1], in assay [2], in assay [3], in assay [4], in [5] and in assay [6] was “inactive” each time. The Potency result in [7] and in [8] was “inactive” each time.
`CCCCCCCOC(=O)c1ccccc1C(=O)OCCCCCCC`: the Potency result in assay [1], in [2], in assay [3], in assay [4], in assay [5] and in assay [6] was “inactive” in each case. Further, the Potency entry in assay [7] was “inactive”.
Consider `CCC(C)c1ccccc1` (stereo unspecified), for which the Potency result in [1], in assay [2], in [3], in assay [4], in assay [5] and in assay [6] was “inactive” each time. The Potency result in assay [7] and in assay [8] was “inactive” throughout.
For `C/C=C/CO`, the Potency entry in assay [1], in assay [2], in [3], in assay [4], in assay [5] and in assay [6] was “inactive” each time. Besides, the Potency entry in [7] and in assay [8] was “inactive” each time.
Take `C=C/C=C/C=C/CCCCC`: in [1], the activity, negative = inhibition is 3% [at 19 µM]. Moreover, the values for the activity change, negative = inhibition in assay [2], in assay [3] and in assay [8] were -0.135% [at 19 µM], -2.93% [at 19 µM] and -23.5% [at 19 µM], respectively. The activity change, negative = cytotoxicity in [4] was -0.499% [at 19 µM]. The viability change, negative = cytotoxic is -4.32% [at 19 µM] in assay [5] and -2.58% [at 19 µM] in [6]. For the same compound, the activity change in assay [7] is -0.134% [at 18.9 µM, hits give high values]. Moreover, the activation in assay [9] was -0.263% [at 19 µM].
As for `C[Si](C)(C)Cl`, the Potency entry in assay [1], in assay [2], in [3], in assay [4], in assay [5] and in assay [6] was “inactive” in each case. Besides, the Potency entry in [7], in assay [8] and in assay [9] was “inactive” in each case.
As to `c1ccc2c(c1)CCC2`, the Potency entry in assay [1], in assay [2], in assay [3], in assay [4], in assay [5] and in assay [6] was “inactive” throughout. The Potency result in assay [7], in [8] and in assay [9] was “inactive” throughout.
Regarding `Cn1cccc1`, the Potency result in assay [1], in [2], in assay [3], in assay [4], in assay [5] and in assay [6] was “inactive” in each case. In addition, the Potency result in assay [7] and in assay [8] was “inactive” each time.
For the compound `CC1CNCC(C)O1` (stereo unspecified), the Potency result in assay [1], in assay [2], in assay [3], in assay [4], in assay [5] and in assay [6] was “inactive” each time. Moreover, the Potency entry in assay [7], in assay [8] and in assay [9] was “inactive” throughout.
For the compound `COc1ccc(-n2nc(CCC(=O)N(C)O)cc2-c2ccc(Cl)cc2)cc1`, the Potency entry in assay [1], in [3], in assay [4], in assay [5], in assay [6] and in assay [7] was “inactive” in each case. In assay [9], the Potency result is “inactive”. For the same compound, the Potency was 26.6 µM (active) in assay [2] and 8.41 µM (active) in [8].
For `Cc1cn[nH]c1`, the Potency entry in assay [1], in assay [2], in [10], in assay [3], in assay [4] and in assay [5] was “inactive” in each case. Also, the Potency entry in assay [6], in assay [7], in assay [8] and in assay [9] was “inactive” throughout.
In the case of `O=Cc1ccc(F)cc1`, the Potency result in assay [1], in assay [2], in [3], in assay [4], in [5] and in assay [6] was “inactive” in each case. The Potency result in [7] and in [8] was “inactive” throughout.
Regarding `CCCC(=O)OCC(COC(=O)CCC)OC(=O)CCC`, the Potency entry in assay [1], in assay [2], in assay [3], in assay [4], in assay [5] and in assay [6] was “inactive” each time. Besides, the Potency entry in [7], in assay [8] and in assay [9] was “inactive” throughout.
As to `OCCCc1cccnc1`, the Potency entry in assay [1], in assay [2], in assay [3], in [4], in [5] and in assay [6] was “inactive” throughout. The Potency result in [7] and in assay [8] was “inactive” throughout.
For `O=C1NCCN1CCN1CCC(c2cn(-c3ccc(F)cc3)c3ccc(Cl)cc23)CC1`, the Potency in assay [1] was 11.9 µM (active); in [2] it was 8.41 µM (active); in assay [5] it was 18.8 µM (active); in assay [8], 13.3 µM (active). Further, the Potency result in assay [10], in [3], in assay [4] and in [7] was “inactive” throughout.
For the compound `CCCCCCCC(=O)OCC`, the Potency result in assay [1], in assay [2], in [3], in [4], in assay [5] and in [6] was “inactive” each time. The Potency entry in assay [7] and in assay [8] was “inactive” throughout.
For `OCCCCl`, the Potency result in [1], in [2], in [3], in assay [4], in assay [5] and in assay [6] was “inactive” each time. Also, the Potency result in assay [7] and in assay [8] was “inactive” each time.
